Compound activity from PubChem BioAssay.
Cruzain Triton – cruzain (T. cruzi) inhibition with detergent; Potency, µM, for inactives: max response, negative = inhibition, usual class: inhibitors; 200,000 tested, 0.43% active; purified cruzain, Z-FR-AMC fluorescence, 0.01% Triton; AID 1478; P25779;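 also: plate controls were neutral wells for no effect and buffer without enzyme for full effect; nearly all actives have a fitted effect of over 40% in size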
Target sequence (P25779 123-467 limits assumed): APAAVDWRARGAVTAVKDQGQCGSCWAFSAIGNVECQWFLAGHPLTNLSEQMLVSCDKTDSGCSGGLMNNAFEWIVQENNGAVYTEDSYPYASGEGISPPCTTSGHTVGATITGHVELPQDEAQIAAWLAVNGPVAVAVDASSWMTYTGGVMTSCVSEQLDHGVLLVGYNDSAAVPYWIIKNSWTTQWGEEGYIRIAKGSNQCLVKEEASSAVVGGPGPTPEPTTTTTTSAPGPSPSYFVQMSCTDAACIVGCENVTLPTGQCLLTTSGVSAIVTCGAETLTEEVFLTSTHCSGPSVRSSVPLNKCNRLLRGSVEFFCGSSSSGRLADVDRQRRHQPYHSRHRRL
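Cruzain (1.5 nM) preincubated 15 min at RT with compound in 100 mM sodium acetate pH 5.5, 5 mM DTT, 0.01% Triton X-100. Reaction started with 2 uM Z-FR-AMC; AMC fluorescence (ex 360/em 450 nm) change over 60 s gave rate.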
Cruzain noTriton – inhibitors of Trypanosoma cruzi cruzain without detergent. P25779. purified cruzain, Z-FR-AMC fluorescence, no detergent. Potency, µM, for inactives: max response, negative = inhibition, usual class: inhibitors. 200,000 tested, 2.3% active;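 also: plate controls were enzyme without inhibitor for no effect and buffer without enzyme for full effect; nearly all actives have a fitted effect of over 40% in size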
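Purified cruzain at 1.5 nM, pre-incubated 15 min with compound at room temperature in 100 mM sodium acetate pH 5.5, 5 mM DTT, 0.00005% Triton X-100. Reaction started with 2 uM Z-FR-AMC; AMC fluorescence increase over 60 s gives rate.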
NS1 function inh – influenza NS1 inhibition; Potency, µM (top dose mostly 46.1 µM), without a hit: top-dose activity, positive = more growth; 270,000 tested, 0.4% active; AID 2326; calls by dose curve; also: actives are rising curves; nearly all actives have a fitted effect of over 50% in size
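Recovery from NS1-induced slow growth read by OD600 in budding yeast switched to galactose assay medium (pH 6.0, -URA) at 1:100 dilution. Compound 23 nl per well; the matching strain lacking NS1 serves as control.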
Numbers without * were called inactive; u = inconclusive; x = not tested or not shown. Only a selection was taken, and hits are over-represented in it overall. Unless noted, calls follow the shape of the dose curve; as a rule, active = well fitted curve in the direction sought with a large enough effect; inconclusive = small, poorly fitted or top-dose-only effect, or another doubt; inactive = no such curve, though single readings can be large; an effect the other way counts as inactive or inconclusive. Potency is read from the fitted curve at half-maximal effect.

SMILES	Cruzain Triton	Cruzain noTriton	NS1 function inh
CCCn1c(C)nc2c(N(C)CCN(C)C)nc(C)nc21	-3.2%	-1.1%	x
CC(C)(C)c1ccc(S(=O)(=O)N2CCN(Cc3noc(CCC(=O)N4CCCCC4)n3)CC2)cc1	-2.3%	u	x
O=[N+]([O-])c1cccc2ccc(/C=C/c3ccc(F)cc3)nc12	-5.9%	-9.7%	5.0%
CCNC(=O)CSc1ncnc2sccc12	-3.3%	-8.8%	7.8%
O=C(CCNS(=O)(=O)c1ccc2c(c1)CCCC(=O)N2)NCc1ccc(Cl)cc1	-1.5%	-1.8%	x
CSc1cc(-c2ccccc2)n(Cc2c(Cl)cccc2Cl)c(=O)c1C#N	0.2%	10µM*	0.0%
C/C(=C\CNc1ncnc2c1ncn2[C@@H]1O[C@H](CO)[C@@H](O)[C@H]1O)CO	0.6%	-6.3%	x
CCOc1cccc2sc(NC(=O)c3ccc(S(=O)(=O)N4CCCc5ccccc54)cc3)nc12	-2.1%	2µM*	x
O=[N+]([O-])c1ccc(N2CCN(c3nc(-c4ccc(Cl)cc4)cs3)CC2)cc1	-2.0%	12.6µM*	-5.1%
O[C@H](CN1CC1)[C@@H](O)CN1CC1	0.5%	1.7%	-5.2%
O=C(Nc1nc(-c2ccc(S(=O)(=O)N3CCOCC3)cc2)cs1)c1ccccc1	-6.3%	-14.5%	10.4%
O=C(N/N=C\C=C\c1ccco1)c1cc(-c2ccc3ccccc3c2)n[nH]1	-10.3%	15.8µM*	15.4%
O=C1C(c2[nH]c3ccc(S(=O)(=O)O)cc3c2O)=Nc2ccc(S(=O)(=O)O)cc21	1.3%	-3.3%	x
CC(=O)C1=C(C)NC(SCC(=O)c2ccc(C)cc2)=C(C#N)C1c1ccco1 (configuration not stated)	-15.2%	-29.1%	-51.4%
O=[As](O)(O)c1ccc2nc3cc([As](=O)(O)O)ccc3nc2c1	-2.7%	5.5%	-2.6%
C/C(=N/NC1=NCCN1)c1cn(C2=NCCN2)nc1C	-1.7%	13.4%	2.6%
CCN(N=O)C(N)=O	5.6%	-5.7%	x
COC(=O)c1cc(NC(=O)CN(c2ccccc2)S(=O)(=O)N(C)C)ccc1Cl	-8.0%	-2.7%	x
COc1ccc(N(Cc2ccccc2)C(=O)c2nc(S(C)(=O)=O)ncc2Cl)cc1	-8.4%	23.2%	x
Cc1ccc(NC(=O)Nc2nnc(SCC(=O)N3CCC(C)CC3)s2)cc1	-4.1%	-13.2%	x
CCc1ccc(CCN2CCCCC2)nc1	2.1%	6.7%	1.0%
CCOC(=O)c1c(-c2ccccc2)oc2ccc(OCc3ccc(C)cc3)cc12	-1.1%	10.1%	x
O=C1CCC=C1C(O)c1ccc(Cl)cc1 (configuration not stated)	4.2%	-4.1%	x
COc1ccc(/C=C/C(=O)Oc2ccc(/C=N\NC(=O)c3ccc(F)cc3)cc2)cc1	0.0%	7.94µM*	9.4%
COc1ccc(OC)c(Nc2nc(C3CC3)nc3c2nnn3Cc2ccccc2)c1	-10.1%	-4.6%	18.6%
SMILES	Cruzain Triton	Cruzain noTriton	NS1 function inh
Cc1cc(C)cc(NC(=O)C2CCCN2S(=O)(=O)c2cccc3nsnc23)c1 (configuration not stated)	-1.0%	-2.2%	x
COc1cc(Cl)c(C)cc1NC(=O)CSc1ncc(S(=O)(=O)c2ccc(C(C)(C)C)cc2)c(=O)[nH]1	28.2µM*	10.4%	x
CCOC(=O)c1c(-c2ccccc2)oc2ccc(N(C(C)=O)S(=O)(=O)c3cc(C)ccc3C)cc12	-3.0%	-10.3%	x
COc1cccc2cc(-c3nnc(Nc4ccccc4C)s3)c(=O)oc12	3.3%	6.5%	x
CCOC(=O)c1ccc(NC(=O)CCn2c(=O)c3cccn3c3cccnc32)cc1	-5.1%	5.0%	x
Cc1ccccc1N/N=C/c1sc(=O)n(Cc2cccc(C(=O)O)c2)c1Cl	x	x	-2.6%
O=C(/C=C/c1cccnc1)c1ccc(NC(=O)c2cccc(Br)c2)cc1	-10.7%	25.1µM*	-14.2%
O=[N+]([O-])c1ccc(/C=N/N2CCCCC2)cc1	x	x	3.3%
COc1ccc(C2=CC(c3cccc(C)c3)n3nnnc3N2)cc1 (configuration not stated)	-5.7%	0.7%	x
COc1cc(/C=N/NC(=O)c2ccc(CN3c4cccc5cccc(c45)S3(=O)=O)cc2)cc(OC)c1O	x	x	14.2%
O=[N+]([O-])c1cccc(/C=N\N2CCN(c3ccc(Cl)cc3)CC2)c1	-1.9%	25.1µM*	7.0%
O=[N+]([O-])c1ccc(-c2csc(N3CCCCCC3)n2)cc1	x	x	1.3%
CSC(=[SH+])N=N/C(=C1/C=CC=CN1)c1ccccn1.[Cu][Br]	0.2%	0.2%	21.0%
C=CCSc1n[nH]c2nc3c(c(=O)n12)C1(CCCC1)Cc1ccccc1-3	1.9%	10µM*	-0.1%
COc1ccc(CNC(=O)c2cc3ccccn3n2)cc1OC	0.2%	-10.8%	x
O=C(N/N=C/C=C\c1ccco1)c1ccccn1	x	x	2.8%
COC(=O)[C@H](Cc1ccccc1)NC(=O)O[C@@H]1Cc2cc(OC)ccc2O[C@H]1c1cccc(OC)c1	-1.7%	-11.1%	x
COc1cccc(C2C(C(=O)c3sc(C)nc3C)=C(O)C(=O)N2CCN(C)C)c1OC (configuration not stated)	-10.3%	-9.7%	8.91µM*
COc1ccc(CCn2c(O)c(C=NCc3ccc4c(c3)OCO4)c(=O)[nH]c2=O)cc1OC	-7.3%	u	u
O=C(O)c1ccncc1.O=C(O)c1ccncc1.[Cl][Pt]([Cl])([Cl])[Cl]	0.5%	4.3%	-13.1%
CC(=O)c1c(C)oc2ccc(NS(=O)(=O)c3ccc(C(C)C)cc3)cc12	-9.8%	8.0%	x
COc1ccc(/C=C\c2onc(C)c2S(=O)(=O)N2CCC(C(=O)Nc3cccc(Cl)c3)CC2)cc1	-3.3%	7.94µM*	x
CC(C)(C)Nc1oc(-c2ccccc2)nc1-c1cccc2ccccc12	3.9%	-9.9%	x
O=C(O)/C=C(/C(=O)O)[C@]12CCN3CC4=CCO[C@@H]5CC(=O)N[C@@H]1C5[C@H]4C[C@H]32 (some centres not stated)	-5.4%	6.6%	-5.0%
Cc1ccc(NC(=O)CSc2ncc(S(=O)(=O)c3ccc(C(C)C)cc3)c(=O)[nH]2)cc1C	0.2%	1.6%	x
SMILES	Cruzain Triton	Cruzain noTriton	NS1 function inh
CCOC(=O)CCCSc1nc(-c2ccc3c(c2)OCO3)cc(C(F)(F)F)c1C#N	-3.6%	25.1µM*	2.3%
N#Cc1c(NC(=O)CCC(=O)O)ccc2ccccc12	2.2%	6.2%	-1.4%
Cc1c(Cl)cccc1NC(=O)CSc1ncc(S(=O)(=O)c2ccc(C(C)C)cc2)c(=O)[nH]1	28.2µM*	u	x
O=[N+]([O-])c1ccc(/C=C/c2ccc3cccc([N+](=O)[O-])c3n2)cc1	-5.6%	12.6µM*	15.5%
COc1ccc2c(CNC3CCCCCC3)c(C(=O)O)n(Cc3ccccc3F)c2c1	-1.9%	-2.9%	x
CCOC(=O)c1c(-c2ccccc2)oc2ccc(NS(=O)(=O)c3ccc(C(C)C)cc3)cc12	-3.3%	20µM*	x
Cc1cc2nc(/N=C(\N)NC(=O)N3c4ccccc4Sc4ccccc43)nc(C)c2cc1C	-4.3%	15.8µM*	16.3%
Cc1c(Cl)ccc2sc(NC(=O)c3ccc(S(=O)(=O)N4CCCc5ccccc54)cc3)nc12	0.8%	u	x
Cc1cccc2sc(NC(=O)c3cccc(S(=O)(=O)N4CCc5ccccc54)c3)nc12	-1.2%	10µM*	10.4%
NCCC[C@@H](CC(=O)N[C@@H]1CCNC[C@H]1C(=O)N[C@H](CC(=O)N[C@@H](CCC(=O)O)CC(=O)O)Cc1ccccc1)NC(=O)C[C@H](CO)NC(=O)[C@@H]1CCCC[C@H]1N	1.8%	-0.6%	x
